Laboratory results: PubChem BioAssay (EPA / NIEHS)
Active and inactive are the calls of the source. Rule for the calls: active = hit-call score of the fitted dose curve at least 0.9, where 1 is the maximum; inactive = score below 0.9.

Assays:
Conditions in all cases: mRNA level, 48 h; actives raise or lower the signal
[1] = read-out: Cytochrome P450 7A1 (Homo sapiens) (UniProt P22680); experiment: LTEA_HepaRG_CYP7A1: Life Technologies and Expression Analysis (LTEA) Assay for Cytochrome P450 7A1 (CYP7A1) using HepaRG (AID 2283496)
How it was run: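 HepaRG cells plated 48 h, then switched to serum-free induction medium and exposed in duplicate for 48 h to 8-point half-log series from 100 uM in 0.5% DMSO. CYP7A1 mRNA by qRT-PCR (TaqMan), normalized to ACTB/GAPDH/POLR2A; bidirectional fit versus DMSO.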

[2] = read-out: Glutathione S-Transferase (GSTA2), GSTA2 (gene 2939); experiment: LTEA_HepaRG_GSTA2: Life Technologies and Expression Analysis (LTEA) Assay for Glutathione S-Transferase (GSTA2) using HepaRG (AID 2283497)
How it was run: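 Human HepaRG cells, plated 48 h, then exposed in serum-free induction medium for 48 h to eight half-log concentrations up to 100 uM in 0.5% DMSO, duplicate. GSTA2 mRNA by qRT-PCR, normalized to ACTB/GAPDH/POLR2A; bidirectional fit versus DMSO.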

[3] = read-out: Glutamate-cysteine ligase catalytic (GCLC), GCLC (gene 2729); experiment: LTEA_HepaRG_GCLC: Life Technologies and Expression Analysis (LTEA) Assay for Glutamate-cysteine ligase catalytic (GCLC) using HepaRG (AID 2283498)
How it was run: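 Differentiated human HepaRG cells, plated 48 h then switched to serum-free induction medium, were exposed in duplicate for 48 h to 8 half-log concentrations topping at 100 uM in 0.5% DMSO. GCLC mRNA was quantified by qRT-PCR against ACTB, GAPDH and POLR2A.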

[4] = read-out: Glutamate-cysteine ligase regulatory (GCLM), GCLM (gene 2730); experiment: LTEA_HepaRG_GCLM: Life Technologies and Expression Analysis (LTEA) Assay for Glutamate-cysteine ligase regulatory (GCLM) using HepaRG (AID 2283500)
How it was run: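 Differentiated HepaRG cells exposed 48 h in serum-free induction medium to eight half-log concentrations up to 100 uM (0.5% DMSO). GCLM mRNA by TaqMan qRT-PCR, normalized to ACTB, GAPDH and POLR2A; bidirectional fit versus DMSO.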

[5] = read-out: Glutathione S-transferase M3 (GSTM3), GSTM3 (gene 2947); experiment: LTEA_HepaRG_GSTM3: Life Technologies and Expression Analysis (LTEA) Assay for Glutathione S-transferase M3 (GSTM3) using HepaRG (AID 2283501)
How it was run: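 GSTM3 transcript levels came from Fluidigm TaqMan qRT-PCR normalized to three housekeeping genes, fitted in both directions against DMSO. HepaRG cultures received chemicals for 48 h in serum-free induction medium (0.5% DMSO), 8 half-log concentrations up to 100 uM, duplicate.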

[6] = read-out: Heat shock 70 kDa protein 1 (HSPA1A), gene 3303; experiment: LTEA_HepaRG_HSPA1A: Life Technologies and Expression Analysis (LTEA) Assay for Heat shock 70 kDa protein 1 (HSPA1A) using HepaRG (AID 2283502)
How it was run: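 Human HepaRG cells in serum-free induction medium were exposed in duplicate for 48 h to 8 half-log concentrations, highest 100 uM, in 0.5% DMSO. HSPA1A mRNA read by TaqMan qRT-PCR, normalized to ACTB, GAPDH, POLR2A, fitted bidirectionally against DMSO.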

[7] = read-out: Hypoxia-inducible factor 1-alpha (Homo sapiens) (UniProt Q16665); experiment: LTEA_HepaRG_HIF1A: Life Technologies and Expression Analysis (LTEA) Assay for Hypoxia-inducible factor 1 (HIF1A) Trancription factor using HepaRG (AID 2283503)
How it was run: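 Differentiated HepaRG cells in serum-free induction medium exposed 48 h, in duplicate, to 8-point half-log series from 100 uM in 0.5% DMSO. HIF1A mRNA measured by TaqMan qRT-PCR, normalized to ACTB/GAPDH/POLR2A, fitted bidirectionally versus DMSO.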

[8] = read-out: 3-Hydroxy-3-Methylglutaryl-CoA Synthase 2 (HMGCS2), HMGCS2 (gene 3158); experiment: LTEA_HepaRG_HMGCS2: Life Technologies and Expression Analysis (LTEA) Assay for 3-Hydroxy-3-Methylglutaryl-CoA Synthase 2 (HMGCS2) using HepaRG (AID 2283504)
How it was run: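 Readout is HMGCS2 transcript by qRT-PCR, housekeeping-normalised (ACTB/GAPDH/POLR2A) and fitted bidirectionally against 0.5% DMSO. Differentiated HepaRG cells received chemicals 48 h, duplicate wells, eight half-log concentrations topping at 100 uM.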

HGF (gene 3082) = experiment: LTEA_HepaRG_HGF: Life Technologies and Expression Analysis (LTEA) Assay for Hepatocyte Growth Facto (HGF) using HepaRG (AID 2283505)
How it was run: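 HGF transcript was quantified by TaqMan qRT-PCR against three housekeeping genes after 48 h treatment of HepaRG cells. Exposure ran in duplicate over eight half-log steps topping at 100 uM in 0.5% DMSO vehicle.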

[9] = read-out: Insulin Like Growth Factor 1 (IGF1), IGF1 (gene 3479); experiment: LTEA_HepaRG_IGF1: Life Technologies and Expression Analysis (LTEA) Assay for Insulin Like Growth Factor 1 (IGF1) using HepaRG (AID 2283506)
How it was run: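 Differentiated HepaRG cells in serum-free induction medium, exposed 48 h in duplicate to 8 half-log concentrations up to 100 uM in 0.5% DMSO. IGF1 mRNA by Fluidigm qRT-PCR, normalised to ACTB, GAPDH and POLR2A.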

[10] = read-out: Intercellular Adhesion Molecule 1 (ICAM1), ICAM1 (gene 3383); experiment: LTEA_HepaRG_ICAM1: Life Technologies and Expression Analysis (LTEA) Assay for Intercellular Adhesion Molecule 1 (ICAM1) using HepaRG (AID 2283507)
How it was run: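 ICAM1 transcript levels measured by qRT-PCR, normalized to three housekeeping genes (ACTB, GAPDH, POLR2A), after 48 h chemical exposure of HepaRG cells. Duplicate eight-point half-log series from 100 uM in 0.5% DMSO; gain or loss fitted against vehicle.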

[11] = read-out: Insulin-like growth factor-binding protein 1 (IGFBP1), IGFBP1 (gene 3484); experiment: LTEA_HepaRG_IGFBP1: Life Technologies and Expression Analysis (LTEA) Assay for Insulin-like growth factor-binding protein 1 (IGFBP1) using HepaRG (AID 2283508)
How it was run: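 Read-out is qRT-PCR transcript level normalized to three housekeeping genes, fitted in both directions against 0.5% DMSO. Differentiated HepaRG cells received eight half-log concentrations (top 100 uM) in duplicate for 48 h in serum-free induction medium.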

[12] = read-out: Interleukin 6 (IL6), IL6 (gene 3569); experiment: LTEA_HepaRG_IL6: Life Technologies and Expression Analysis (LTEA) Assay for Interleukin 6 (IL6) using HepaRG (AID 2283509)
How it was run: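 Differentiated human HepaRG cells, plated 48 h then switched to serum-free induction medium, were exposed in duplicate for 48 h to eight half-log concentrations up to 100 uM in 0.5% DMSO. IL6 mRNA measured by qRT-PCR, normalized to ACTB/GAPDH/POLR2A.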

[13] = read-out: Interleukin 6 Receptor (IL6R), IL6R (gene 3570); experiment: LTEA_HepaRG_IL6R: Life Technologies and Expression Analysis (LTEA) Assay for Interleukin 6 Receptor (IL6R) using HepaRG (AID 2283510)
How it was run: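 Differentiated HepaRG cells, plated 48 h, then exposed in duplicate for 48 h in serum-free induction medium to 8 half-log concentrations (top 100 uM, 0.5% DMSO). IL6R mRNA measured by TaqMan qRT-PCR, normalized to ACTB/GAPDH/POLR2A; bidirectional fit vs DMSO.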

[14] = read-out: Potassium channel subfamily K member 1 (KCNK1), KCNK1 (gene 3775); experiment: LTEA_HepaRG_KCNK1: Life Technologies and Expression Analysis (LTEA) Assay for Potassium channel subfamily K member 1 (KCNK1) using HepaRG (AID 2283511)
How it was run: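 Differentiated human HepaRG cells in serum-free induction medium were exposed in duplicate for 48 h to 8 half-log concentrations up to 100 uM in 0.5% DMSO. KCNK1 mRNA was measured by TaqMan qRT-PCR, normalized to ACTB, GAPDH and POLR2A, and fitted bidirectionally versus DMSO.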

[15] = read-out: Keratin 19 (KRT19), KRT19 (gene 3880); experiment: LTEA_HepaRG_KRT19: Life Technologies and Expression Analysis (LTEA) Assay for Keratin 19 (KRT19) using HepaRG (AID 2283512)
How it was run: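 KRT19 transcript measured by TaqMan qRT-PCR, referenced to three housekeeping genes, after HepaRG cells received test chemicals for 48 h. Eight half-log concentrations, top 100 uM, 0.5% DMSO vehicle; increases and decreases both fitted.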

[16] = read-out: JUN Transcription Factor, JUN (gene 3725); experiment: LTEA_HepaRG_JUN: Life Technologies and Expression Analysis (LTEA) Assay for JUN Transcription Factor using HepaRG (AID 2283513)
How it was run: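 HepaRG cells, 48 h post-plating, exposed 48 h in serum-free induction medium to 8-point half-log series (top 100 uM, 0.5% DMSO), duplicate; mRNA by qRT-PCR (TaqMan, Fluidigm), normalized to ACTB/GAPDH/POLR2A; bidirectional fit vs DMSO.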

[17] = read-out: Lipoprotein lipase (LPL), LPL (gene 4023); experiment: LTEA_HepaRG_LPL: Life Technologies and Expression Analysis (LTEA) Assay for Lipoprotein lipase (LPL) using HepaRG (AID 2283515)
How it was run: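 Differentiated human HepaRG cells in serum-free induction medium were exposed in duplicate for 48 h to eight half-log concentrations (top 100 uM) in 0.5% DMSO. LPL mRNA was quantified by TaqMan qRT-PCR, normalized to ACTB, GAPDH and POLR2A.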

[18] = read-out: Lipase C (LIPC), LIPC (gene 3990); experiment: LTEA_HepaRG_LIPC: Life Technologies and Expression Analysis (LTEA) Assay for Lipase C (LIPC) using HepaRG (AID 2283514)
How it was run: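 Differentiated human HepaRG cells in serum-free induction medium were exposed in duplicate for 48 h to eight concentrations (top 100 uM, half-log steps, 0.5% DMSO). LIPC mRNA was quantified by TaqMan qRT-PCR, normalized to ACTB, GAPDH and POLR2A, with bidirectional fitting versus DMSO.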

Chain of Hypoxia-inducible factor 1-alpha (Homo sapiens) (Q16665 whole entry, looked up): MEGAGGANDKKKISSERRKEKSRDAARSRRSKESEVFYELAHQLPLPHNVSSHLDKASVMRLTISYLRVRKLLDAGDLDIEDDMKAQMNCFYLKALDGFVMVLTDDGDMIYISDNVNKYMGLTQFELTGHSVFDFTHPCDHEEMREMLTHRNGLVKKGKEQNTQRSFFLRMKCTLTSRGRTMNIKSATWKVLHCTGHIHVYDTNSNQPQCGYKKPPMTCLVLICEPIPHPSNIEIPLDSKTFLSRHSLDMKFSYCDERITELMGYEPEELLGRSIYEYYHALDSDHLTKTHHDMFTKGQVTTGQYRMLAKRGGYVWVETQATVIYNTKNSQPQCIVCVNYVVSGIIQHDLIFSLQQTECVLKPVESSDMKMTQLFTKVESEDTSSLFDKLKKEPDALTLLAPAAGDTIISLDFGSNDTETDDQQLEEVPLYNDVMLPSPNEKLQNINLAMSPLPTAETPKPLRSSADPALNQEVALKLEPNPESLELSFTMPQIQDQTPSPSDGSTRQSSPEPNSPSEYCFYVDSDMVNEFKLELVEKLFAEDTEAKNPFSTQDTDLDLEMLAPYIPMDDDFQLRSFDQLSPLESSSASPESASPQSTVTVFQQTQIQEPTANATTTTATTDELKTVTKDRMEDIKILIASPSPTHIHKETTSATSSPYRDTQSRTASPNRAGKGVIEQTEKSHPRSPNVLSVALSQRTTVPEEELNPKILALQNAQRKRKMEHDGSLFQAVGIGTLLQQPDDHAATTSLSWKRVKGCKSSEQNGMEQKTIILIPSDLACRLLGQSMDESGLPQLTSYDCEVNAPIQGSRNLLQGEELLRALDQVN

Structure (SMILES): CCOC(=O)C(Cl)Cc1cc(-n2nc(C)n(C(F)F)c2=O)c(F)cc1Cl (stereo unspecified)
- outcome [1]: inactive
- outcome [2]: inactive
- outcome [3]: inactive
- outcome [4]: inactive
- outcome [5]: inactive
- outcome [6]: inactive
- outcome [7]: inactive
- outcome [8]: inactive
- outcome (HGF (gene 3082)): inactive
- outcome [9]: inactive
- outcome [10]: inactive
- outcome [11]: inactive
- outcome [12]: inactive
- outcome [13]: inactive
- outcome [14]: inactive
- outcome [15]: inactive
- outcome [16]: inactive
- outcome [17]: inactive

Structure (SMILES): COc1cnc(OC)n2nc(NS(=O)(=O)c3c(OCC(F)F)cccc3C(F)(F)F)nc12
- AC50 [1]: 26.2 µM (active)
- outcome [2]: inactive
- outcome [3]: inactive
- outcome [4]: inactive
- outcome [5]: inactive
- AC50 [6]: 50 µM (active)
- outcome [7]: inactive
- AC50 [8]: 31.8 µM (active)
- outcome (HGF (gene 3082)): inactive
- AC50 [9]: 10.3 µM (active)
- outcome [10]: inactive
- outcome [11]: inactive
- outcome [12]: inactive
- outcome [13]: inactive
- outcome [14]: inactive
- outcome [15]: inactive
- outcome [16]: inactive
- outcome [18]: inactive
- outcome [17]: inactive

Structure (SMILES): Fc1ccc(Oc2ccnc3cc(Cl)cc(Cl)c23)cc1
- AC50 [1]: 90.5 µM (active)
- AC50 [2]: 83.6 µM (active)
- outcome [3]: inactive
- outcome [4]: inactive
- outcome [5]: inactive
- outcome [6]: inactive
- outcome [7]: inactive
- outcome [8]: inactive
- outcome (HGF (gene 3082)): inactive
- AC50 [9]: 50 µM (active)
- outcome [10]: inactive
- AC50 [11]: 57.2 µM (active)
- AC50 [12]: 77.4 µM (active)
- outcome [14]: inactive
- AC50 [15]: 50 µM (active)
- outcome [16]: inactive
- AC50 [18]: 78.8 µM (active)
- outcome [17]: inactive

Structure (SMILES): CCOP(=S)(OCC)SCn1c(=O)oc2cc(Cl)ccc21
- outcome [1]: inactive
- outcome [2]: inactive
- outcome [3]: inactive
- outcome [4]: inactive
- outcome [5]: inactive
- outcome [6]: inactive
- outcome [7]: inactive
- outcome [8]: inactive
- outcome (HGF (gene 3082)): inactive
- outcome [10]: inactive
- outcome [11]: inactive
- outcome [12]: inactive
- outcome [13]: inactive
- outcome [14]: inactive
- outcome [16]: inactive
- outcome [18]: inactive
